# In the library only some 2.4% were active in any assay of this set; here they are far more common.
# Cruzain inh noDet – qHTS Assay for Promiscuous and Specific Inhibitors of Cruzain (without detergent); AID 1476, 2009; Potency, µM, inactives show max response, negative = inhibition, hits mostly inhibitors; 200,000 compounds, 2.3% hits; purified cruzain, Z-FR-AMC fluorescence, no detergent; Cruzipain (Trypanosoma cruzi), P25779;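 note: plate controls were enzyme without inhibitor for no effect and buffer without enzyme for full effect; nearly all actives have a fitted effect of over 40% in size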
# Target sequence (P25779 123-467 limits assumed): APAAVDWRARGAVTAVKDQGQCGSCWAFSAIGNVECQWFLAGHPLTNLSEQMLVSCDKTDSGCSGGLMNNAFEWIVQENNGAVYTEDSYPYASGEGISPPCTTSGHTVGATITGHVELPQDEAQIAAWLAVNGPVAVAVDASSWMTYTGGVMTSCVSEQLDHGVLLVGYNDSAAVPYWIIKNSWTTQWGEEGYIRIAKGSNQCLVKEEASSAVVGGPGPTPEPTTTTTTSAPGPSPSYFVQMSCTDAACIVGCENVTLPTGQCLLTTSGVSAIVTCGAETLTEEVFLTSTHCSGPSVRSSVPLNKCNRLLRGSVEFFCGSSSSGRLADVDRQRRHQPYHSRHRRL
#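 Purified cruzain at 1.5 nM, pre-incubated 15 min with compound at room temperature in 100 mM sodium acetate pH 5.5, 5 mM DTT, 0.00005% Triton X-100. Reaction started with 2 uM Z-FR-AMC; AMC fluorescence increase over 60 s gives rate.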
# Cruzain inh Det – qHTS Assay for Promiscuous and Specific Inhibitors of Cruzain (with detergent). Cruzipain (Trypanosoma cruzi), P25779. purified cruzain, Z-FR-AMC fluorescence, 0.01% Triton. 200,000 compounds, 0.43% hits. AID 1478, 2009. Potency, µM, without a hit: max response, negative = inhibition, most hits filed as inhibitors;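 note: plate controls were neutral wells for no effect and buffer without enzyme for full effect; nearly all actives have a fitted effect of over 40% in size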
#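 Cruzain (1.5 nM) preincubated 15 min at RT with compound in 100 mM sodium acetate pH 5.5, 5 mM DTT, 0.01% Triton X-100. Reaction started with 2 uM Z-FR-AMC; AMC fluorescence (ex 360/em 450 nm) change over 60 s gave rate.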
# Active calls of the source: *; ? = inconclusive; ! = not confirmed by another sample. Calls come from the whole dose curve; as a rule, active = well fitted curve in the direction sought with a large enough effect; inconclusive = small, poorly fitted or top-dose-only effect, or another doubt; inactive = no such curve, though single readings can be large; an effect the other way counts as inactive or inconclusive. Potency is the fitted concentration of half-maximal effect.
SMILES,Cruzain inh noDet,Cruzain inh Det
Cc1ccc(N(C)C(=O)C2CCN(S(=O)(=O)c3c(C)noc3/C=C/c3c(C)cc(C)cc3C)CC2)cc1,-2%,-3%
COP(=O)(OC)c1nc(-c2cccc3ccccc23)oc1NCCc1ccccc1,?,25µM*
COc1ccc(S(=O)(=O)N2CCN(c3ccc(C)cc3C)CC2)cc1OC,?,-4%
COc1ccc(/C=C\C(=O)Oc2cccc(/C=N/NC(=O)Cc3ccc(OC)c(OC)c3)c2)cc1,11%,-10%
CCCCCCCCCCCCCCCC(N)=O,3%,1%
CN(C)S(=O)(=O)c1cccc(NC(=O)COC(=O)c2cc(-c3cccc(Br)c3)nc3ccccc23)c1,10µM*,-1%
Cc1ccc(S(=O)(=O)Nc2ccc(-c3nc4cc(NS(=O)(=O)c5ccc(C)cc5)ccc4o3)cc2)cc1,7.9µM*,2%
Cc1ccc(S(=O)(=O)N2CCCc3cc(NS(=O)(=O)c4cccc(Cl)c4)ccc32)cc1,25µM*,-2%
Nc1[nH]nc2c1NN(c1ccc(Cl)cc1Cl)N2,20µM*,-17%
CCc1ccccc1NC(=O)c1ccc(NCCc2ccccc2)c([N+](=O)[O-])c1,-4%,-4%
CC(C)C[C@@H](CC(=O)N[C@@H](CCC(=O)O)CC(=O)O)NC(=O)[C@@H]1CNCC[C@H]1NC(=O)C[C@@H](NC(=O)C[C@H](Cc1ccccc1)NC(=O)[C@@H]1CCCC[C@H]1N)C(C)C,4%,1%
O=C(Nc1ccc2oc(-c3ccc4ccccc4c3)nc2c1)c1cc(Br)ccc1Cl,-1%,0%
COC(=O)N1[C@H](C)C=C[C@]1(Cc1ccccc1)C(=O)NCc1ccc(N(C)C)cc1,-3%,5%
COc1cccc(OCCCn2cc(/C=C3/C(=N)N4C=C(C)SC4=NC3=O)c3ccccc32)c1,13µM*,-2%
Cc1ccc(C(=O)NC(NC(=S)Nc2ccc(S(N)(=O)=O)cc2)C(Cl)(Cl)Cl)cc1 (stereo not drawn),-4%,-17%
COc1ccc(/C=C(\C#N)C(=O)OCC(=O)NCc2ccccc2)cc1,32µM*,-10%
O=c1oc2ccccc2c2c1C(c1ccc(Cl)cc1)Nc1ccc3ccccc3c1-2 (stereo not drawn),4µM*,0%
CCOC(=O)c1cc2c(=O)n3ccccc3nc2n(CC2CCCO2)c1=NC(=O)c1ccc(OC)cc1OC (stereo not drawn),0%,-28%
CCN(CC)C(=O)CSc1nc2ccccc2c(=O)n1-c1cccc(OC)c1,-1%,-2%
CCCC[C@@H]1C[C@H]1C(NC(=O)c1cccs1)c1ccccc1C(F)(F)F (stereo partly drawn),-5%,-3%
Clc1cccc(N/N=C/c2ccc(N3CCOCC3)s2)c1,32µM*,-14%
COc1cccc(CNC(=O)c2nnc(Cc3ccc(Cl)cc3)o2)c1,6%,-1%
Cc1cc(-c2ccc(S(=O)(=O)NCc3ccccc3Cl)s2)on1,-5%,-6%
Cc1ccc(C(=O)c2sc(Nc3ccccc3)c(C#N)c2N)cc1,8%,-5%
CCCOc1ccc(C(=O)NC(=S)Nc2nc3ccc(C)cc3s2)cc1,25µM*,7%
SMILES,Cruzain inh noDet,Cruzain inh Det
c1ccc2c3c([nH]c2c1)[C@@H]1[C@H]2CC[C@H]([C@H]4CCCN[C@H]42)N1CC3,-2%,-6%
O=S(=O)(c1ccc(F)cc1)N1CCn2c(nc3ccccc32)C1,5µM*,18µM*
Cc1ccc(CNS(=O)(=O)c2ccc3[nH]c4c(c3c2)CCCCC4)cc1,-11%,-20%
C/C(=C\c1ccc(C(=O)O)cc1)c1ccc2c(c1)C(C)(C)CCC2(C)C,6.3µM*!,-8%
O=C(Nc1ccc(Cl)cc1)C1CCC(CNS(=O)(=O)c2ccc(Br)s2)CC1 (stereo not drawn),25µM*,-2%
NC(=S)N/N=C/c1coc2c(ccc3ccccc32)c1=O,0.63µM*,?
CCc1ccccc1NC(=O)Cn1c(=O)n(Cc2ccc3c(c2)OCO3)c(=O)c2ccc(C(=O)NC3CCCCC3)cc21,-9%,5%
Cc1cccc(OCCCC(=O)Nc2ccc(N3CCCCC3)cc2)c1C,20µM*,5%
Nc1c(-c2nc(-c3ccc4c(c3)OCO4)cs2)c2ccccn2c1C(=O)c1ccc(Cl)cc1,?,0%
CC1=Nc2cc(C(=O)NC3CCCC3)ccc2Sc2ccc(Br)cc21,?,-3%
Cc1ccc(C(=O)c2sc(Nc3ccccc3)c(S(=O)(=O)c3ccccc3)c2N)c(C)c1,7.9µM*,-2%
Cc1cccc(NC(=O)c2cc(S(=O)(=O)N3CCN(c4ccccc4F)CC3)ccc2F)c1C,-2%,1%
O=C(CC(C(=O)O)c1ccccc1)Nc1cccc2ccccc12 (stereo not drawn),-3%,1%
CCn1c(=O)c(C(=O)NNS(=O)(=O)c2ccc(Cl)cc2)c(O)c2ccccc21,25µM*,-9%
CC(C)c1ccc(S(=O)(=O)c2cn(Cc3ccc(F)cc3)c3cc4c(cc3c2=O)OCO4)cc1,?,-2%
CCCc1c(C)c2cccc(C)c2[nH]c1=O,-11%,3%
c1ccc(C2Nc3ccccc3-c3nc4ccccc4n32)cc1 (stereo not drawn),?,-1%
Cc1cc2c(cc1S(=O)(=O)Nc1cccc(C(F)(F)F)c1)OCCN2C,10%,-3%
Cc1cc(Nc2cccc(F)c2)n2nc(-c3ccco3)nc2n1,5%,-2%
Cc1cc(C)c(NC(=O)CSc2nc3c([nH]c4ccccc43)c(=O)n2C)c(C)c1,5%,1%
COc1ccc(-c2nnc3sc(-c4ccccc4OC)nn23)cc1,?,0%
CCCSc1nnc2c(n1)OC(c1ccc(OCC(=O)O)cc1)Nc1ccccc1-2 (stereo not drawn),-12%,-3%
CCc1ccc(Cc2cnc(NC(=O)c3ccc4c(c3)CC(c3ccccc3)OC4=O)s2)cc1 (stereo not drawn),?,0%
O=C(CC1S/C(=N/N=C/c2c[nH]c3ccc(OCc4ccccc4)cc23)NC1=O)Nc1ccccc1 (stereo not drawn),6.3µM*,-4%
O=C(COC(=O)CNC(=O)c1sc2ccccc2c1Cl)Nc1c(Cl)cc(Cl)cc1Cl,?,25µM*
SMILES,Cruzain inh noDet,Cruzain inh Det
CC(=O)c1ccc(Oc2nc(C)nc3c2oc2ccccc23)cc1,?,-4%
Cc1nn(C(=O)c2c(F)cccc2F)c(C)c1S(=O)(=O)N1CCCCCC1,-4%,-3%
CN(C)c1ccnc(-c2ccccc2C(F)(F)F)n1,-3%,-2%
CCOc1ccccc1N/C(=N/c1nc(C)cc(C)n1)NC(=O)Nc1ccc(Cl)c(Cl)c1,4µM*,1%
CCCc1ccc(-c2cc(C(=O)NCCc3ccc(S(N)(=O)=O)cc3)c3ccccc3n2)cc1,3%,-16%
COc1cc(Sc2ccc(C)cc2)c(OC)cc1N,16µM*,1%
O=C(Nc1ccc(F)cc1F)c1ccc(COc2c(F)c(F)cc(F)c2F)o1,2%,-10%
Cc1ccc(NC(=O)/C(C#N)=C/c2cc(C)n(-c3ccc(Br)cc3)c2C)cc1C,7%,-2%
C[C@@H](Oc1ccc(Oc2cnc3ccc(Cl)cc3n2)cc1)C(=O)O,6%,-5%
CSc1nc2c(c(=O)[nH]1)C(c1cccs1)C1=C(CCCC1=O)N2 (stereo not drawn),3%,-1%
COC(=O)COc1cccc(-n2cnnn2)c1,8%,1%
O=C(NC(=S)Nc1ccc(N2CCOCC2)cc1)c1ccc2c(c1)OCCO2,-16%,-9%
COc1ccc2c(c1)c(=O)c(C(=O)c1ccc(C)cc1)cn2Cc1ccccc1F,-18%,-9%
CCC(=O)Nc1ccccc1-c1nc2ccccc2n(C(C)C(=O)Nc2cccc(Cl)c2C)c1=O (stereo not drawn),15%,-2%
O=C(NCCc1ccccc1)c1cccs1,-1%,6%
COc1ccc(/C=C/C=N/NC(=O)COc2ccc(OC)cc2)cc1,0%,-5%
